Drawing on the OligoGym collection, this text covers sensor-assay potency score (higher = more potent) for 40 sequences.
Further: reference of the scale not given here.

One assay deals with CASP8. The experiment in a line: pooled miR-30 sensor sort-seq; sequence = guide strand. Particulars: shRNA.
With TTCTGAAATCTGATAGAGCATG, the sensor-assay potency score (higher = more potent) was -1.4. On to TTCATAGTCGTTGATTATCTTC, for which the sensor-assay potency score (higher = more potent) is -0.794. On to TTCTTCTGAAATCTGATAGAGC, for which the sensor-assay potency score (higher = more potent) was -0.601. In turn, TTTTGCAAAATTGTGATTGTTG returned a sensor-assay potency score (higher = more potent) of 0.0045. As to TAATAGATGATCGACCCTCCGC, the sensor-assay potency score (higher = more potent) was -0.463. The sequence TAATGATTTAAAATAATCCAAG had a sensor-assay potency score (higher = more potent) of -1.15. TTCATAGTTCACTTCAGTCAGG: the sensor-assay potency score (higher = more potent) was -0.715.

Sequence ATCTGATAGAGCATGACCCTGT had a sensor-assay potency score (higher = more potent) of -0.509.

The target in the next assay is CASQ1. The assay is described as above. The following applies: shRNA.
The sequence TTCATGGTAGAGGAGTGCCAGC returned a sensor-assay potency score (higher = more potent) of -1.44. TTCTTTGCCACCTTGCTGTCGA showed a sensor-assay potency score (higher = more potent) of 0.0735. Regarding TTGATCACACGGTCCACACCAT, the sensor-assay potency score (higher = more potent) is -0.226. On the same count and under the same terms, then TACATTAACAAGTGATTGCTGA, with 0.512; and ATGCTCTGAGTCTTTGCTCTTG, with -1.26.

As for AACACATTCTTGTAGTTCTTTG, the sensor-assay potency score (higher = more potent) is -0.85. For the sequence TACAGGATTAGAGAGAGTGGGG, the sensor-assay potency score (higher = more potent) was -0.52. On the same count and under the same terms, next, TTGACAATCTCCTCTTCGCTAT: -0.427; TCTCTAAGAACTCGAAACCATC: -1.47; TAGCCAATGAGTTTGATCTCAT: -0.312. TTCTTGAACACATTCTTGTAGT had a sensor-assay potency score (higher = more potent) of 0.249. In turn, TAGGACATCAAGCAGAAACTCC had a sensor-assay potency score (higher = more potent) of -0.771.

Consider TAATGCTCTGAGTCTTTGCTCT, for which the sensor-assay potency score (higher = more potent) was -0.39.

For the sequence TTCACCTTCAATCAATTCCACA, the sensor-assay potency score (higher = more potent) was -1.32. The sequence TTGTGAGGCCTTGTCATCCTCG showed a sensor-assay potency score (higher = more potent) of -0.34. As to ATCCTTCTCAGAGTCTACCAGC, the sensor-assay potency score (higher = more potent) is -1.1.

Consider TAGTTCTTTGCATTGACATTGA, for which the sensor-assay potency score (higher = more potent) was -0.428. In turn, ATACTTCTTGAACACATTCTTG registered a sensor-assay potency score (higher = more potent) of -1.25. TTGAGAGTCTCTAAGAACTCGA yielded a sensor-assay potency score (higher = more potent) of -0.0687.

TACTTCTTGAACACATTCTTGT displayed a sensor-assay potency score (higher = more potent) of 0.247. TTGTAATGCTCTGAGTCTTTGC gave a sensor-assay potency score (higher = more potent) of -1.04. TTCTCAGAGTCTACCAGCCCGA had a sensor-assay potency score (higher = more potent) of -1.38. TTGTCTTCTAGGACTTGGGCTG returned a sensor-assay potency score (higher = more potent) of -0.338.

Another assay has as its target CBL. Described as above. Particulars: shRNA.
Consider TGTTGTAGGATCACCATCCAGA, for which the sensor-assay potency score (higher = more potent) is 0.05. On the same count and under the same terms, then TTGAGGGAACACATACTCGCTG, with -0.612; and TTGTTGTAGGATCACCATCCAG, with -1.34. TTTCTTCATCAAATTCTCCATA: the sensor-assay potency score (higher = more potent) was -0.795. In turn, TTCCTGAGCAAAGAGGACCAGG showed a sensor-assay potency score (higher = more potent) of -0.903. Consider ATACGTACAGCTATCAATCTGC, for which the sensor-assay potency score (higher = more potent) worked out at 0.514. In turn, AAATTCTCCATAAACACCCTAA displayed a sensor-assay potency score (higher = more potent) of -0.0479. In turn, TTACATAGTTGGAATGTGGAGC had a sensor-assay potency score (higher = more potent) of 0.417. Regarding TATCTGAGAGAGTTCGGCGGGC, the sensor-assay potency score (higher = more potent) is -0.0196.
